Measurements: PubChem BioAssay (Tox21)
Results filed as inconclusive are left out. The source made the active and inactive calls. Unless noted, calls follow the shape of the dose curve; as a rule, active = well fitted curve in the direction sought with a large enough effect in the repeat runs; inconclusive = weak or mixed curves; inactive = no such curve, though single readings can be large; an effect the other way counts as inactive or inconclusive.

Key:
[1] = qHTS assay to identify small molecule antagonists of the sonic hedgehog signaling (Shh) pathway (AID 1259369; calls by dose curve; also: nearly all actives have a fitted effect of over 45% in size)
Procedure, shortened: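 NIH/3T3-derived 3T3Gli1-Luc cells with stably integrated Gli1-Luc reporter were preincubated 4hr at 37 C, then given compounds in DMSO plus Shh conditioned medium and incubated 24hr. Firefly luciferase luminescence read after 30min reagent at room temperature.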

[2] = biological target: Estrogen receptor beta (Homo sapiens) (UniProt Q92731); experiment: qHTS assay to identify small molecule agonists of the estrogen receptor beta (ER-beta) signaling pathway (AID 1259377; active = well fitted activation curve with a large enough effect in the signal ratio in the repeat runs, not every such curve was filed as active; the % refers to the signal ratio)
Chain of Estrogen receptor beta (Homo sapiens) (Q92731 whole entry, looked up): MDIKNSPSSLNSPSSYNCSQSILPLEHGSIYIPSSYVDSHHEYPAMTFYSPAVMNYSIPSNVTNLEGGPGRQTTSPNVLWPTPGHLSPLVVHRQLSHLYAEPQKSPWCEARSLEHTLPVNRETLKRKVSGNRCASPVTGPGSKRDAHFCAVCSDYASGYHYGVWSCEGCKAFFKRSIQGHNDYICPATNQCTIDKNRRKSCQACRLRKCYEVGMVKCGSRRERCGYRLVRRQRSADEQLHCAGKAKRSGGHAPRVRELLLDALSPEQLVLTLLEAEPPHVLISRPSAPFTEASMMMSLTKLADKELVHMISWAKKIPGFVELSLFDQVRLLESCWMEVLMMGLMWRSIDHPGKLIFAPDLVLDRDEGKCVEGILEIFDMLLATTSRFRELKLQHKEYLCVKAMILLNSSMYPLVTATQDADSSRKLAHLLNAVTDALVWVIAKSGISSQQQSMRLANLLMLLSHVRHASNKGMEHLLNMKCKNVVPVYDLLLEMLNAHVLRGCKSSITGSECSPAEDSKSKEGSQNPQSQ
Procedure, shortened: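 In HEK293T cells bearing a UAS-beta-lactamase reporter under ER-beta control, DMSO-delivered compounds were incubated for 16 hr at 37C. Activity was detected as fluorescence 2 hours after LiveBLAzer B/G FRET substrate addition.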

[3] = biological target: Estrogen receptor beta (Homo sapiens) (UniProt Q92731); experiment: qHTS assay to identify small molecule antagonists of the estrogen receptor beta (ER-beta) signaling pathway (AID 1259378; active = well fitted inhibition curve with a large enough effect in the signal ratio in the repeat runs, not every such curve was filed as active; the % refers to the signal ratio)
Procedure, shortened: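 Antagonist mode: compounds added to beta-lactamase reporter HEK293T ER-beta-UAS cells stimulated with E2 (1nM final), 16 hr at 37C. LiveBLAzer B/G FRET substrate, 2 hours room temperature, fluorescence read-out.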

[4] = qHTS assay to identify small molecule agonists of the androgen receptor (AR) signaling pathway in the presence of an antagonist - cell viability counter screen (AID 1259379); also: series mostly up to about 92 µM; nearly all actives have a fitted effect of over 25% in size
Procedure, shortened: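 MDA-kb2 human breast carcinoma cells (stable MMTV-luciferase, AR/GR responsive) were seeded 3,000 cells/well, pre-incubated 5 hr at 37C without CO2, then given 3.0uM nilutamide and compounds at 15 concentrations for 16 hr. Viability was read by CellTiter-Fluor fluorescence.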

[5] = qHTS assay to identify small molecule agonists of the estrogen receptor beta (ER-beta) signaling pathway - cell viability counter screen (AID 1259380); also: nearly all actives have a fitted effect of over 30% in size
Procedure, shortened: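 ER-beta-UAS-bla HEK293T cells in medium with 2% charcoal-stripped FBS were preincubated 6 hr at 37C, dosed with compound in DMSO for 16 hr, then after the bla read, CellTiter-Glo was added for 30 min at room temperature; luminescence recorded.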

[6] = biological target: Estrogen receptor (Homo sapiens) (UniProt P03372); experiment: qHTS assay to identify small molecule agonists of the estrogen receptor alpha (ER-alpha) signaling pathway in the presence of an antagonist (AID 1259383; calls by dose curve; also: top concentration of the series differs between compounds; nearly all actives have a fitted effect of over 15% in size)
Chain of Estrogen receptor (Homo sapiens) (P03372 whole entry, looked up): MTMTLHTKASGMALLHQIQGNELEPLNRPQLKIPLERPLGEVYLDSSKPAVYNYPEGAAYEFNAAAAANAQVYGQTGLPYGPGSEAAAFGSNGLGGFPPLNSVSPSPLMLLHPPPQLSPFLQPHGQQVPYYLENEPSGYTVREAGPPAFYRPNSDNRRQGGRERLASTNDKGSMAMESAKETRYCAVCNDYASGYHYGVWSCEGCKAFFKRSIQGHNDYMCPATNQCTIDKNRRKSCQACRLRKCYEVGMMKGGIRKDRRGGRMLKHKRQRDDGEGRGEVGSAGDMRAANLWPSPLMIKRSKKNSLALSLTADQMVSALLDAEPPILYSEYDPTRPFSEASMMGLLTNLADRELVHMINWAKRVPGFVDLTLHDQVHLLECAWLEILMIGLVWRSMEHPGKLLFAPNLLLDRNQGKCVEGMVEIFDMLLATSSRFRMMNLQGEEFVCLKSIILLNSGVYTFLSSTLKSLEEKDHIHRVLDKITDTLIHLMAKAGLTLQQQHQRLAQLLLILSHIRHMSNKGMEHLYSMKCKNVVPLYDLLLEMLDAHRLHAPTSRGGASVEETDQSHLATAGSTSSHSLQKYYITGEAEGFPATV
Procedure, shortened: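 VM7Luc4E2 cells (endogenous full-length ER-alpha, 4×ERE-luciferase) were precultured 5 days in phenol red-free medium with 10% charcoal-stripped FBS, given 10.0nM ICI-182,780 (final), then treated with compounds at 15 concentrations for 22hr at 37C; luminescence read with ONE-Glo.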

[7] = biological target: Thyrotropin receptor (Homo sapiens) (UniProt P16473); experiment: qHTS assay to identify small molecule antagonists of the thyroid stimulating hormone receptor (TSHR) signaling pathway (AID 1259385; calls by dose curve; also: nearly all actives have a fitted effect of over 20% in size)
Chain of Thyrotropin receptor (Homo sapiens) (P16473 whole entry, looked up): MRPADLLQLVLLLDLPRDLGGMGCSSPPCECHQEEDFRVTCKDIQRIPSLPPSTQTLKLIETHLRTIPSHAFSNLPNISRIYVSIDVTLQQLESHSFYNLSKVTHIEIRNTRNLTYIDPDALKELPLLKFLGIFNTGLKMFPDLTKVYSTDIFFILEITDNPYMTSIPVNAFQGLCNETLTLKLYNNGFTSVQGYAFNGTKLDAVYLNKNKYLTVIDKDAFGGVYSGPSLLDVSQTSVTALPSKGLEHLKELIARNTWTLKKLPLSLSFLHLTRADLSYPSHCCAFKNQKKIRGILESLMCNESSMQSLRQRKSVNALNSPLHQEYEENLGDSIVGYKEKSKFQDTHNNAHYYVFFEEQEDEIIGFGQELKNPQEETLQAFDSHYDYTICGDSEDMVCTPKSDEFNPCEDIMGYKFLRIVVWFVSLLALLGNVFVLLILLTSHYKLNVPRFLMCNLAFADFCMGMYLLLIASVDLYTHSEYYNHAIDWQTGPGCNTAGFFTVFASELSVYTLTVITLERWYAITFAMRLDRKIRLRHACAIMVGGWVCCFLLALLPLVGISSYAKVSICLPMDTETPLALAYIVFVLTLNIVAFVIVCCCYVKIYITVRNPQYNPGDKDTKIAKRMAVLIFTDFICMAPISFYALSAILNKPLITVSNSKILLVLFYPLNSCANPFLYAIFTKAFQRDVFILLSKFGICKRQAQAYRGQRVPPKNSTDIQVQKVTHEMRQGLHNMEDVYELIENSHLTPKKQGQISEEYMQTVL
Procedure, shortened: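 Antagonist mode: compound-treated TSHR-expressing HEK293 cells were stimulated with 1.5 ng/mL TSH (final) in presence of Ro20-1724 for 30 min at RT. HTRF cAMP detection after 1 h; each compound tested at 15 concentrations, triplicate.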

[8] = qHTS assay to identify small molecule agonists of the estrogen receptor alpha (ER-alpha) signaling pathway in the presence of an antagonist - cell viability counter screen (AID 1259386);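 also: series mostly up to about 92 µM; cells exposed to compounds for 22 h at 37 °C before the viability read; nearly all actives have a fitted effect of over 30% in size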
Procedure, shortened: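 VM7Luc4E2 cells (endogenous full-length ER-alpha, 4×ERE-luciferase) were held 5 days in phenol red-free medium with 10% charcoal-stripped FBS, plated, then given 10.0nM ICI-182,780 and compounds at 15 concentrations for 22hr at 37C; viability read by CellTiter-Fluor fluorescence.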

[9] = biological target: Progesterone receptor (Homo sapiens) (UniProt P06401); experiment: qHTS assay to identify small molecule agonists of the progesterone receptor (PR) signaling pathway (AID 1346784; calls by dose curve; also: nearly all actives have a fitted effect of over 30% in size)
Chain of Progesterone receptor (Homo sapiens) (P06401 whole entry, looked up): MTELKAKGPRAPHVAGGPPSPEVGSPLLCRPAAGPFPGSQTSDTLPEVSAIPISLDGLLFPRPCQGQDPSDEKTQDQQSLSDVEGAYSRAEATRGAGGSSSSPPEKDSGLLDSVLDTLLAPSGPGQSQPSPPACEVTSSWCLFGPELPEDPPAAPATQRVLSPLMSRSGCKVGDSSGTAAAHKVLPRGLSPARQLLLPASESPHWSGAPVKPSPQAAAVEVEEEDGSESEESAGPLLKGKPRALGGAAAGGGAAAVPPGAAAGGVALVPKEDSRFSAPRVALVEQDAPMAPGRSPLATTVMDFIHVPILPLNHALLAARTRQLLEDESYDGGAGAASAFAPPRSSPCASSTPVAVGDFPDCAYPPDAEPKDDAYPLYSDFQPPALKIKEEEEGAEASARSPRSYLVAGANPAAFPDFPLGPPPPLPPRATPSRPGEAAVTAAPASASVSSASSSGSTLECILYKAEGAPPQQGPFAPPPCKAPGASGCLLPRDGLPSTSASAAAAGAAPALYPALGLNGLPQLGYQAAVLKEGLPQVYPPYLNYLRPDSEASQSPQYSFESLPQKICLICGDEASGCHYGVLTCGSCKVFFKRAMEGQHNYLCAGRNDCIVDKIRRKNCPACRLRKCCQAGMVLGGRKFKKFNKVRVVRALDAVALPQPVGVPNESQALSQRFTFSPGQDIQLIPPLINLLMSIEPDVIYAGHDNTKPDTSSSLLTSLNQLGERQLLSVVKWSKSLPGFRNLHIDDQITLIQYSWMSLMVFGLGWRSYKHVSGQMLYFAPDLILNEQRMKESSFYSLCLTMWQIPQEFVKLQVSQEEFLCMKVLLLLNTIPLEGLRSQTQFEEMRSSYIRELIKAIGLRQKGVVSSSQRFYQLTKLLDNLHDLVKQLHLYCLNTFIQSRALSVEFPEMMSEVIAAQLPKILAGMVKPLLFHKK
Procedure, shortened: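 Using charcoal-stripped serum (2%) to limit endogenous steroids, PR-UAS-bla HEK 293T cells received compounds for 16 hr at 37C after 6 hr plating; beta-lactamase FRET fluorescence was recorded following 2 hr substrate loading at room temperature.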

[10] = biological target: Progesterone receptor (Homo sapiens) (UniProt P06401); experiment: qHTS assay to identify small molecule antagonists of the progesterone receptor (PR) signaling pathway (AID 1346795; active = well fitted inhibition curve with a large enough effect in the signal ratio in the repeat runs, not every such curve was filed as active; the % refers to the signal ratio)
Procedure, shortened: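 Inhibition of R5020-induced (1 nM final) beta-lactamase reporter signal in PR-UAS-bla HEK293T cells was scored by FRET fluorescence after overnight (16 hr) compound treatment.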

[11] = qHTS assay to identify small molecule antagonists of the progesterone receptor (PR) signaling pathway - cell viability counter screen (AID 1346798); also: series mostly up to about 92 µM; nearly all actives have a fitted effect of over 50% in size
Procedure, shortened: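 ATP content as viability readout: CellTiter-Glo luminescence, 30 min room temperature, in PR-UAS-bla HEK293T cells after 16 hr compound/R5020 treatment at 37C and 5% CO2.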

[12] = qHTS assay to identify small molecule agonists of the progesterone receptor (PR) signaling pathway - cell viability counter screen (AID 1346799; calls by dose curve; also: nearly all actives have a fitted effect of over 45% in size)
Procedure, shortened: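 Cytotoxicity in PR-bla HEK293T cells: 16 h compound, 37C; CellTiter-Glo added post-FRET read; luminescence after 30 min RT.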

[13] = qHTS assay to identify small molecule antagonists of the TGF-beta/Smad signaling pathway - cell viability counter screen (AID 1346824); also: nearly all actives have a fitted effect of over 50% in size
Procedure, shortened: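 Cytotoxicity counter-screen run in the same wells as the beta-lactamase Smad reporter read: CellTiter-Glo luminescence after 30 min at room temperature. HEK 293T SBE-bla cells had 5 hr compound exposure at 37 C with TGF-beta1 (0.25 ng/mL stock).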

[14] = qHTS assay to identify small molecule agonists of the TGF-beta/Smad signaling pathway - cell viability counter screen (AID 1346829); also: top concentration of the series differs between compounds; nearly all actives have a fitted effect of over 45% in size
Procedure, shortened: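 Tox21 qHTS format: SBE-bla HEK 293T cells treated with DMSO-dissolved compounds for 5 hr; CellTiter-Glo luminescence after 30 min at room temperature.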

[15] = qHTS assay to identify small molecule agonists of the TGF-beta/Smad signaling pathway (AID 1346859; active = well fitted activation curve with a large enough effect in the signal ratio in the repeat runs, not every such curve was filed as active; the % refers to the signal ratio; also: series mostly up to about 77 µM)
Procedure, shortened: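 Stable Smad binding element-beta-lactamase HEK 293T cells; 5 hr compound exposure at 37 C under 5% CO2; 2 hr room-temperature substrate step; fluorescence excited at 405 nm, collected at 460 nm and 530 nm.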

[16] = qHTS assay to identify small molecule antagonists of the estrogen receptor beta (ER-beta) signaling pathway - cell viability counter screen (AID 1259382);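 also: HEK293T cells carrying ER-beta-UAS-bla reporter stimulated with estradiol; series mostly up to about 92 µM; nearly all actives have a fitted effect of over 55% in size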
Procedure, shortened: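 ER-beta-UAS-bla HEK293T cells (2,000/well, 2% charcoal-stripped FBS) were pre-incubated 6 hr at 37C, then given compound plus 1nM final 17-beta-estradiol for 16 hr. Viability was read in the same wells by CellTiter-Glo luminescence after 30 min at room temperature.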

[17] = qHTS assay to identify small molecule agonists or antagonists of the thyroid stimulating hormone receptor (TSHR) signaling pathway - wild type cell line counter screen (AID 1259384; calls by dose curve)
Procedure, shortened: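 Counter screen in untransfected Hek293: compounds (15-point titration, triplicate) plus phosphodiesterase inhibitor Ro20-1724 added after 18 h plating; 30 min RT. Intracellular cAMP via competitive d2/cryptate immunoassay, 1 h incubation.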

[18] = biological target: Thyrotropin-releasing hormone receptor (Homo sapiens) (UniProt P34981); experiment: qHTS assay to identify small molecule antagonists of the thyrotropin-releasing hormone receptor (TRHR) signaling pathway (AID 1346877; active = well fitted inhibition curve with a large enough effect in the repeat runs, not every such curve was filed as active; also: series mostly up to about 51 µM)
Chain of Thyrotropin-releasing hormone receptor (Homo sapiens) (P34981 whole entry, looked up): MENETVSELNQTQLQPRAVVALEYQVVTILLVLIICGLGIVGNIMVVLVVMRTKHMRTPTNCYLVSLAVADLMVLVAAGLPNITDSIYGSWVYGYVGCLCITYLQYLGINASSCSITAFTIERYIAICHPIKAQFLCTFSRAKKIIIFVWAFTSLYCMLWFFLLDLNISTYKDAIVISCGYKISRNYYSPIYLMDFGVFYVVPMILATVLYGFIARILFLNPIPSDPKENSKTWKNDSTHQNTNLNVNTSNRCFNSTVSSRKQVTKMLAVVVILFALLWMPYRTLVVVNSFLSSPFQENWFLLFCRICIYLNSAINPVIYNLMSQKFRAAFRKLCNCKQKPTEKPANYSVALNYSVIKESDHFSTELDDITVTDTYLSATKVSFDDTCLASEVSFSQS
Procedure, shortened: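 TRHR-expressing HEK293 cells were seeded, cultured 18 h at 37 °C, then loaded with calcium dye for 2 h. Compounds were pre-incubated 5 min at room temperature before 1 nM TRH (final) was added, and kinetic fluorescence was recorded for 3 min.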

[19] = biological target: Thyrotropin-releasing hormone receptor (Homo sapiens) (UniProt P34981); experiment: qHTS assay to identify small molecule agonists of the thyrotropin-releasing hormone receptor (TRHR) signaling pathway (AID 1346891; calls by dose curve; also: series mostly up to about 58 µM)
Procedure, shortened: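 In 1536-format, 1500 TRHR-Hek293 cells per well grew 18 h, took up calcium dye for 2 h at 37 °C, received compound, and were read kinetically; 15-point titrations, triplicates.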

[20] = biological target: Androgen receptor (Homo sapiens) (UniProt P10275); experiment: qHTS assay to identify small molecule agonists of the androgen receptor (AR) signaling pathway in the presence of an antagonist (AID 1259381; calls by dose curve; also: nearly all actives have a fitted effect of over 15% in size)
Chain of Androgen receptor (Homo sapiens) (P10275 whole entry, looked up): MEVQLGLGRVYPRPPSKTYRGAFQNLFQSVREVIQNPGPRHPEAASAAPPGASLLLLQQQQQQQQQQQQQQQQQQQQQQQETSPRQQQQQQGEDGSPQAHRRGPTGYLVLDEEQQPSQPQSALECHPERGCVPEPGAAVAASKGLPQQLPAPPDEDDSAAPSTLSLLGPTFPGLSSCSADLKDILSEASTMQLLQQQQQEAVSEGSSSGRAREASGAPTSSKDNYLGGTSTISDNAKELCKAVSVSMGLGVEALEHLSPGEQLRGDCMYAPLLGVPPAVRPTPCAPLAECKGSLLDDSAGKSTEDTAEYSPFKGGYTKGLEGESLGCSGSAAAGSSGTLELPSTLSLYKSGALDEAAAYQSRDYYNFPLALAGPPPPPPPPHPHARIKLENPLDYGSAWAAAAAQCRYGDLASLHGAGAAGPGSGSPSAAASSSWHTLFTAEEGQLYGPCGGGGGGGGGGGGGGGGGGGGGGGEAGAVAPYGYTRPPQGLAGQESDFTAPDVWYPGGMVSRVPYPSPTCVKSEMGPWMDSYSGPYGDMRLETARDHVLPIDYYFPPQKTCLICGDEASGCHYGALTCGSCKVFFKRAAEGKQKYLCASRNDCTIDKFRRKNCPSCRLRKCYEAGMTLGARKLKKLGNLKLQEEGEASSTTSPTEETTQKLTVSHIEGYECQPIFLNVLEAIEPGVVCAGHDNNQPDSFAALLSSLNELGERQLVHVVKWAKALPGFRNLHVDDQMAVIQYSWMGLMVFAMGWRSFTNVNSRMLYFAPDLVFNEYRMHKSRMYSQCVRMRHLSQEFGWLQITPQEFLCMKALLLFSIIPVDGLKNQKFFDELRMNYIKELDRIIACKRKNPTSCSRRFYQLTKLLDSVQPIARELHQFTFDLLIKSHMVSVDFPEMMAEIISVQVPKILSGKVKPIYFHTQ
Procedure, shortened: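 MDA-kb2 human breast carcinoma cells carrying an MMTV-luciferase reporter (AR- and GR-responsive) were treated with compounds at 15 concentrations plus 3.0uM final nilutamide for 16hr at 37C without CO2; luminescence was read after ONE-Glo addition.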

Measured: Potency

C=CCCC(=O)O
not listed: [16] | [17] | [18] | [19] | [20]
inactive: all other assays above

CCOCC(C)O (centres undefined)
not listed: [4] | [20]
inactive: all other assays above

Cc1ccc(C(=O)c2ccccc2)cc1
not listed: [4]
inactive: all other assays above

CCCCCCCCN1CCCC1=O
not listed: [6] | [11] | [14] | [20]
inactive: all other assays above

c1ccc(Cc2ccccc2)cc1
not listed: [7] | [17] | [18] | [20]
inactive: all other assays above

CC1=C(C/C=C(\C)CCC[C@H](C)CCC[C@H](C)CCCC(C)C)C(=O)c2ccccc2C1=O
not listed: [6] | [14] | [16] | [18] | [19] | [20]
inactive: all other assays above

CCCCCCC#CC(=O)OC
not listed: [6] | [7] | [14] | [17] | [20]
inactive: all other assays above

C=CC(=O)OCCCl
not listed: [9] | [16] | [17] | [20]
inactive: all other assays above
